Experimental data taken from the supplement of paper PMC13380429.

System: Vero E6 infected with SARS-CoV-2
Assay: inhibition of SARS-CoV-2 cytopathic effect; higher = more antiviral protection, active = above 15
Conditions: 48 h

Measured: inhibition of SARS-CoV-2 cytopathic effect

CC(C)(C)c1cc(C(=O)/C(C#N)=N/Nc2cccc(Cl)c2)no1
inactive: 1 nM 1.62% | 8.33 nM -1.2% | 100 nM -0.43% | 833.33 nM 2.18% | 10000 nM 11.6%

Cc1nc(N)sc1CCN [amthamine]
inactive: 1 nM -1.84% | 8.33 nM -1.83% | 100 nM -2.06% | 833.33 nM 0.97% | 10000 nM 0.76%

O=C(Cc1cccc(OC(F)(F)F)c1)Nc1ccc(CCCCc2nnc(NC(=O)Cc3ccccn3)s2)nn1
inactive: 1 nM -1.49% | 8.33 nM -0.26% | 100 nM -1.18% | 833.33 nM -5.17% | 10000 nM -3.68%

C[C@](N)(Cc1ccc(O)c(O)c1)C(=O)O [methyldopa]
inactive: 1 nM -0.96% | 8.33 nM 0.87% | 100 nM -0.52% | 833.33 nM -1.66% | 10000 nM 0.52%

O=C(OCC(O)CO)c1ccccc1Nc1ccnc2cc(Cl)ccc12 (stereo not given) [glafenine]
inactive: 1 nM -1.53% | 8.33 nM 0.88% | 100 nM 2.29% | 833.33 nM -3.09% | 10000 nM -2.34%

CCOc1cc(N2CCC(O)CC2)ccc1Nc1ncc2c(n1)N(C)c1ccccc1C(=O)N2C
inactive: 1 nM 1.68% | 8.33 nM 1.49% | 100 nM 1.28% | 833.33 nM -1.36% | 10000 nM -1.31%

COC(=O)Nc1ccc2[nH]cc(CCNC(C)=O)c2c1
inactive: 1 nM -2.08% | 8.33 nM -0.32% | 100 nM -1.52% | 833.33 nM -7.74% | 10000 nM -1.85%
